{"source": "ChEMBL document CHEMBL3988442", "about": "“University of Dundee, Small-Polar-MMV Screening Library” (2021)", "note": "Among all 48,000 compounds or so, about 13,000 (27%) showed an effect of 50% or more. The list shows a part of the results.", "data": [{"test_system": "Wolbachia pipientis", "experiment": "Anti-Wolbachia Cell-Based Screen", "assay_type": "functional", "design": "scale not given: in the data most compounds retested in dose-response had high values", "details": "5 µM", "units": {"Percent Effect": "%"}, "values": [{"smiles": "Cc1nccn1-c1ccc(C(C)NCc2cc[nH]n2)cc1", "note": "(configuration not stated)", "Percent Effect": -2.741}, {"smiles": "Cc1cc(N2CCN(C3CCOCC3)CC(C(=O)N(C)C)C2)ncn1", "note": "(configuration not stated)", "Percent Effect": 98.55}, {"smiles": "CN1Cc2nc[nH]c2C[C@H]1C(=O)NC1CCCCC1", "Percent Effect": 0.3029}, {"smiles": "CN(C)C(=O)C1CN(Cc2c[nH]cn2)CCN(C2CCOCC2)C1", "note": "(configuration not stated)", "Percent Effect": -9.527}, {"smiles": "COc1ccccc1NC(=O)NCC(O)c1ccc(F)cc1F", "note": "(configuration not stated)", "Percent Effect": 114.6}, {"smiles": "CC(=O)N1CCCCC1c1ncnn1-c1ccc2nc(C)sc2c1", "note": "(configuration not stated)", "Percent Effect": 1.056}, {"smiles": "CCS(=O)(=O)CC(=O)Nc1ccccc1N1CCc2ccccc21", "Percent Effect": -1.356}, {"smiles": "CC(C1CCN(Cc2cnn(C)c2C2CC2)CC1)N1CCCC1", "note": "(configuration not stated)", "Percent Effect": 22.88}, {"smiles": "CS(=O)(=O)N1CCCCC12CCN(C(=O)c1ccccc1)C2", "note": "(configuration not stated)", "Percent Effect": -1.645}, {"smiles": "CC(O)CN1CCN(C(=O)c2cccn2Cc2ccncc2)CC1", "note": "(configuration not stated)", "Percent Effect": -5.756}, {"smiles": "Cl.O[C@@H]1CN(Cc2cccc(F)c2)CC[C@H]1NCc1ccccn1", "Percent Effect": 63.1}, {"smiles": "Cn1c(C2CC2)nc2cc(NC(=O)C3CC=CC3)ccc21", "Percent Effect": -5.037}, {"smiles": "Cc1[nH]c2ccc(CNC3CCN(Cc4ccccn4)CC3)cc2c1C", "Percent Effect": -2.213}, {"smiles": "CCC(CC)C(CNC(=O)Nc1cnn(CCOC)c1)N(C)C", "note": "(configuration not stated)", "Percent Effect": -1.824}, {"smiles": "Cc1ccc(C(=O)N2CCSCC2)cc1NC(C)C", "Percent Effect": -20.08}, {"smiles": "COc1ccccc1OCc1cc(C(=O)NC[C@@H]2CCCN2)n[nH]1", "Percent Effect": -26.39}, {"smiles": "O=C(O)C1(Cc2cccc(-c3ccc(F)cc3)c2)CCOCC1", "Percent Effect": 105.2}, {"smiles": "CCCN1CCCC2(CCN(Cc3cncn3C3CCCC3)C2)C1=O", "note": "(configuration not stated)", "Percent Effect": 1.607}, {"smiles": "Cc1nc(CCN2CCCCC2)n(-c2ccc(F)cc2)n1", "Percent Effect": -12.73}, {"smiles": "CCc1cc(C(=O)N2CCc3c(ncn3CCc3ccccc3)C2)[nH]n1", "Percent Effect": 0.9556}, {"smiles": "CNC(=O)C1(c2cnccn2)CCCN1C(=O)c1ccccc1OC", "note": "(configuration not stated)", "Percent Effect": 2.763}, {"smiles": "CC(=O)N(Cc1noc(C2CC2)n1)C1CCN(CC(=O)NC2CC2)C1", "note": "(configuration not stated)", "Percent Effect": 124.3}, {"smiles": "CC(C)C(C)(C#N)NC(=O)Cn1cc(C(N)=O)c(-c2ccccc2)n1", "note": "(configuration not stated)", "Percent Effect": 12.8}, {"smiles": "COCCC1CCCCN1C(=O)c1coc(COc2ccccc2F)n1", "note": "(configuration not stated)", "Percent Effect": 108.5}, {"smiles": "CC(O)CN1CCN(C(=O)c2ccc(Cn3cccn3)cc2)CC1", "note": "(configuration not stated)", "Percent Effect": 3.707}, {"smiles": "CN(C)C(=O)N1CCn2cc(CNC(=O)CC3CC3)nc2C1", "Percent Effect": -12.44}, {"smiles": "CC(C)(C)OC(=O)NC1(c2noc(-c3ccco3)n2)CCC1", "Percent Effect": -13.08}, {"smiles": "CC(=O)NCCCSCCOc1cccc(C#N)c1", "Percent Effect": -7.407}, {"smiles": "CCc1nc(CC(=O)NCC2(C(N)=O)CCOCC2)cs1", "Percent Effect": 13.26}, {"smiles": "Cc1ccc(N2CCCc3sc(C(=O)NCC4CCCO4)nc32)nn1", "note": "(configuration not stated)", "Percent Effect": 101.4}, {"smiles": "Cc1ccc(C)c(NC(=O)N(C)Cc2cnn(C)c2)c1", "Percent Effect": 5.925}, {"smiles": "CS(=O)(=O)N1CC[C@H]2OCC[C@@]2(C(=O)NCc2ccccn2)C1.O=C(O)C(F)(F)F", "Percent Effect": 125.2}, {"smiles": "CN(C(=O)c1ccc(OCC(F)F)nc1)c1ccc2c(c1)CCO2", "Percent Effect": 2.001}, {"smiles": "O=C(NC1CCc2ccccc2C1)N1CCN(C(=O)C2CCC2)CC1", "note": "(configuration not stated)", "Percent Effect": -14.39}, {"smiles": "Clc1ccc2nncc(N3CCCCC3)c2c1", "Percent Effect": -7.543}, {"smiles": "CC(NC(=O)N1CCSC(C)(C)C1)c1noc(-c2ccccc2)n1", "note": "(configuration not stated)", "Percent Effect": -9.511}, {"smiles": "Cc1ccc2nc(C3CCCN3Cc3csc(C)n3)[nH]c2c1", "note": "(configuration not stated)", "Percent Effect": 2.616}, {"smiles": "Cc1c(C(=O)NCC2CCN(Cc3ccco3)C2)[nH]c2ccccc12", "note": "(configuration not stated)", "Percent Effect": 19.49}, {"smiles": "CCCN1CCCC2(CCN(S(=O)(=O)c3cccnc3)C2)C1=O", "note": "(configuration not stated)", "Percent Effect": 3.088}, {"smiles": "COc1c(CNCCC(=O)NC2CCCC2)c(C(C)C)nn1C", "Percent Effect": 98.08}, {"smiles": "CCN(Cc1cccc(C)c1)Cc1nc2c(cnn2C)c(=O)[nH]1", "Percent Effect": 145.1}, {"smiles": "Cc1c(CN2CCc3nc4sccc4c(=O)n3CC2)cnn1C.Cl", "Percent Effect": 100.5}, {"smiles": "CC(c1nc(C2CC2)no1)N1CCN(CCc2ccncc2)CC1", "note": "(configuration not stated)", "Percent Effect": -3.98}, {"smiles": "Cc1c(C(C)NCC2CCCC2)cnn1-c1ccc(F)cc1F", "note": "(configuration not stated)", "Percent Effect": 0.5195}, {"smiles": "CCC(=O)NCC(=O)NCC(C)(C)c1cccc(Br)c1", "Percent Effect": 13.04}, {"smiles": "CN(C)CCNCC1CCOC(C)(C)C1", "note": "(configuration not stated)", "Percent Effect": 114.8}, {"smiles": "NC(=O)CN(C(=O)Cc1cccc(C(F)(F)F)c1)C1CCCC1", "Percent Effect": 0.7845}, {"smiles": "Cc1cc(=O)n(C)cc1NC(=O)Cc1cccc(Cl)c1", "Percent Effect": 5.962}, {"smiles": "c1ccc(Oc2nccc3occc23)c(CN2CCCCC2)c1", "Percent Effect": -8.744}, {"smiles": "Cc1[nH]ccc1C(=O)N(C)C1CC(=O)N(Cc2ccccc2)C1=O", "note": "(configuration not stated)", "Percent Effect": -3.858}, {"smiles": "N#CCCN(CC1CCOC1)Cn1ccc(-c2cccs2)n1", "note": "(configuration not stated)", "Percent Effect": -0.2132}, {"smiles": "CCn1c(C2CCN(C(=O)c3cc(CC(C)C)on3)CC2)nn(C)c1=O", "Percent Effect": 100.4}]}]}
